13 sequences from paper PMC8384837, “Expanding the binding specificity for RNA recognition by a PUF domain” can be followed below.

Holding throughout (experiment): yeast three-hybrid, YBZ-1, SC-Leu-His + 0.5 mM 3-AT, 4 days
Conditions in all cases: tags: N-Gal4 AD-HA kept; label: inside an RPR1-promoter hybrid RNA with tandem MS2 sites; ssRNA

The target in one assay is PUM1 PUF domain R5-RQQ (Homo sapiens, UniProt Q14671 828-1176, C1007R;R1008Q). Summed up:
(§1)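 The interaction score is the log change in how often each variant appears, from input to selection. Frequencies came from PCR-amplified, Illumina-sequenced repeat regions of Pumilio-1 PUF domain libraries grown in strain YBZ-1 (LexA–MS2 coat fusion, HIS3 reporter) alongside matching RNA elements. Input plates were SC-Leu and selection plates were SC-Leu-His + 0.5 mM 3-AT, each for four days, and the log2 calculation used a pseudocount of 1 where a variant was absent.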

The next assay deals with PUM1 PUF domain R5-DRR (Homo sapiens, UniProt Q14671 828-1176, C1007D;Q1011R). The method, boiled down: as §1
A further assay deals with PUM1 PUF domain R5-RGV (Homo sapiens, UniProt Q14671 828-1176, C1007R;R1008G;Q1011V). Summed up:
as §1

The target in a further assay is PUM1 PUF domain R5-RQT (Homo sapiens, UniProt Q14671 828-1176, C1007R;R1008Q;Q1011T). Summed up: as §1
Another assay addresses PUM1 PUF domain R5-KLI (Homo sapiens, UniProt Q14671 828-1176, C1007K;R1008L;Q1011I). Summed up:
as §1

Another assay addresses PUM1 PUF domain R5-KSD (Homo sapiens, UniProt Q14671 828-1176, C1007K;R1008S;Q1011D). Summed up: as §1
A further assay concerns the target PUM1 PUF domain R5-DWY (Homo sapiens, UniProt Q14671 828-1176, C1007D;R1008W;Q1011Y). Summed up: as §1
In a further assay the target is PUM1 PUF domain R7-GCD (Homo sapiens, UniProt Q14671 828-1176, S1079G;N1080C;E1083D). The method, boiled down:
as §1

The target of the next assay is PUM1 PUF domain R1-KRA (Homo sapiens, UniProt Q14671 828-1176, S863K;Q867A). The method, boiled down: as §1
A further assay addresses PUM1 PUF domain R8-KHQ (Homo sapiens, UniProt Q14671 828-1176, N1122K;Y1123H). The method, boiled down: as §1
In the next assay the target is T1, PUM1 PUF domain R6-EWK (Homo sapiens, UniProt Q14671 828-1176, N1043E;Y1044W;Q1047K).
T1 sequence: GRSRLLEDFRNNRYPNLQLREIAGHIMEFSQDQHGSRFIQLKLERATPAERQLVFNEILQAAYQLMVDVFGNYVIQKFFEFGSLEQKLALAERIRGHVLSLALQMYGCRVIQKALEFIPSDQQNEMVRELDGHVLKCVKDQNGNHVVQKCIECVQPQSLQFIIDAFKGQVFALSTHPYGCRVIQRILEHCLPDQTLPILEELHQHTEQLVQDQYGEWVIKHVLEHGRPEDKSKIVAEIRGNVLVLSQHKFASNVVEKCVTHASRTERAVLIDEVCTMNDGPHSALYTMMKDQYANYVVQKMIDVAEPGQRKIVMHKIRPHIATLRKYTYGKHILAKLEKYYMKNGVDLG
The method, boiled down:
as §1

For the next assay, the target named is PUM1 PUF domain R4-IML (Homo sapiens, UniProt Q14671 828-1176, N971I;H972M;Q975L). The method, boiled down:
as §1

For a further assay, the target named is PUM1 PUF domain R5-TFY (Homo sapiens, UniProt Q14671 828-1176, C1007T;R1008F;Q1011Y). The method, boiled down: as §1
A further assay has as its target T2, PUM1 PUF domain R6-IYE (Homo sapiens, UniProt Q14671 828-1176, N1043I;Q1047E).
T2 sequence: T1 sequence with E216I, W217Y, K220E
The method, boiled down: as §1

The next assay concerns the target T3, PUM1 PUF domain R6-LYL (Homo sapiens, UniProt Q14671 828-1176, N1043L;Q1047L).
T3 sequence: T1 sequence with E216L, W217Y, K220L
Summed up:
as §1

In another assay the target is PUM1 PUF domain R4-SRN (Homo sapiens, UniProt Q14671 828-1176, N971S;H972R;Q975N). The method, boiled down:
as §1

The target in the next assay is PUM1 PUF domain R3-DYS (Homo sapiens, UniProt Q14671 828-1176, C935D;R936Y;Q939S). Summed up: as §1
Another assay concerns the target PUM1 PUF domain R4-QPG (Homo sapiens, UniProt Q14671 828-1176, N971Q;H972P;Q975G). Summed up: as §1
The target in a further assay is PUM1 PUF domain R5-PFG (Homo sapiens, UniProt Q14671 828-1176, C1007P;R1008F;Q1011G). Summed up: as §1
A further assay has as its target PUM1 PUF domain R3-LRE (Homo sapiens, UniProt Q14671 828-1176, C935L;Q939E). Summed up: as §1

Changes are numbered by the printed parent chain.

PUM1 PUF domain R4-QPG, sequence (Q14671 828-1176 N971Q/H972P/Q975G): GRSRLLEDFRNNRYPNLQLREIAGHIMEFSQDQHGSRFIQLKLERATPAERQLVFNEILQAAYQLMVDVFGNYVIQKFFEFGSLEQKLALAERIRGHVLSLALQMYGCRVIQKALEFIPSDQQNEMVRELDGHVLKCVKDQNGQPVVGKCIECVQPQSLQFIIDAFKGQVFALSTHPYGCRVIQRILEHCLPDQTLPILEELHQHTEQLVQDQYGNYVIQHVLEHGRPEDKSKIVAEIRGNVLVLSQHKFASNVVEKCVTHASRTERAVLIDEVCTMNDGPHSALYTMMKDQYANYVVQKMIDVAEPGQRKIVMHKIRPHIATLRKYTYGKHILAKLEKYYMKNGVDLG
PUM1 PUF domain R5-DWY, sequence (Q14671 828-1176 C1007D/R1008W/Q1011Y): as the sequence (Q14671 828-1176 N971Q/H972P/Q975G) above, with Q144N, P145H, G148Q, C180D, R181W, Q184Y counted along it
PUM1 PUF domain R5-RGV, sequence (Q14671 828-1176 C1007R/R1008G/Q1011V): as the sequence (Q14671 828-1176 N971Q/H972P/Q975G) above, with Q144N, P145H, G148Q, C180R, R181G, Q184V counted along it
PUM1 PUF domain R5-KSD, sequence (Q14671 828-1176 C1007K/R1008S/Q1011D): as the sequence (Q14671 828-1176 N971Q/H972P/Q975G) above, with Q144N, P145H, G148Q, C180K, R181S, Q184D counted along it
PUM1 PUF domain R5-RQT, sequence (Q14671 828-1176 C1007R/R1008Q/Q1011T): as the sequence (Q14671 828-1176 N971Q/H972P/Q975G) above, with Q144N, P145H, G148Q, C180R, R181Q, Q184T counted along it
PUM1 PUF domain R4-IML, sequence (Q14671 828-1176 N971I/H972M/Q975L): as the sequence (Q14671 828-1176 N971Q/H972P/Q975G) above, with Q144I, P145M, G148L counted along it
PUM1 PUF domain R8-KHQ, sequence (Q14671 828-1176 N1122K/Y1123H): as the sequence (Q14671 828-1176 N971Q/H972P/Q975G) above, with Q144N, P145H, G148Q, N295K, Y296H counted along it
PUM1 PUF domain R5-PFG, sequence (Q14671 828-1176 C1007P/R1008F/Q1011G): as the sequence (Q14671 828-1176 N971Q/H972P/Q975G) above, with Q144N, P145H, G148Q, C180P, R181F, Q184G counted along it
PUM1 PUF domain R5-KLI, sequence (Q14671 828-1176 C1007K/R1008L/Q1011I): as the sequence (Q14671 828-1176 N971Q/H972P/Q975G) above, with Q144N, P145H, G148Q, C180K, R181L, Q184I counted along it
PUM1 PUF domain R3-DYS, sequence (Q14671 828-1176 C935D/R936Y/Q939S): as the sequence (Q14671 828-1176 N971Q/H972P/Q975G) above, with C108D, R109Y, Q112S, Q144N, P145H, G148Q counted along it

As to “GGCUAGAACUAGUGGAUCCCCCGGCGCCCGGCGGCUCGAGCCCGGGUAAGUGUCAAUAGUCUGCAUGCCGCCGGGCGCCAUGCCUGCAGGUCGACUCUAGAAAACAUG”, the binding signal in the assay with PUM1 PUF domain R5-RQQ is 5.36 log2 enrichment (interaction score); with PUM1 PUF domain R5-DRR, 3.48 log2 enrichment (interaction score); with PUM1 PUF domain R5-RGV it was 2.55 log2 enrichment (interaction score); in the assay with PUM1 PUF domain R5-RQT, 4.99 log2 enrichment (interaction score); with PUM1 PUF domain R5-KLI, 2.75 log2 enrichment (interaction score); in the assay with PUM1 PUF domain R5-KSD, 2.5 log2 enrichment (interaction score). For the same sequence, the binding signal with PUM1 PUF domain R5-DWY was 1.16 log2 enrichment (interaction score).

On to “GGCUAGAACUAGUGGAUCCCCCGGCGCCCGGCGGCUCGAGCCCGGGUAAGUUUAAAUAGUCUGCAUGCCGCCGGGCGCCAUGCCUGCAGGUCGACUCUAGAAAACAUG”, for which the binding signal with PUM1 PUF domain R7-GCD was 3.51 log2 enrichment (interaction score).

As to “GGCUAGAACUAGUGGAUCCCCCGGCGCCCGGCGGCUCGAGCCCGGGUAAGUGUAAAUCGUCUGCAUGCCGCCGGGCGCCAUGCCUGCAGGUCGACUCUAGAAAACAUG”, the binding signal with PUM1 PUF domain R1-KRA was 5.03 log2 enrichment (interaction score).

With “GGCUAGAACUAGUGGAUCCCCCGGCGCCCGGCGGCUCGAGCCCGGGUAAGCGUAAAUAGUCUGCAUGCCGCCGGGCGCCAUGCCUGCAGGUCGACUCUAGAAAACAUG”, the binding signal with PUM1 PUF domain R8-KHQ was 4.7 log2 enrichment (interaction score).

As for “GGCUAGAACUAGUGGAUCCCCCGGCGCCCGGCGGCUCGAGCCCGGGUAAGUGGAAAUAGUCUGCAUGCCGCCGGGCGCCAUGCCUGCAGGUCGACUCUAGAAAACAUG”, in the assay with PUM1 PUF domain R6-EWK, the binding signal is 2.84 log2 enrichment (interaction score).

Consider “GGCUAGAACUAGUGGAUCCCCCGGCGCCCGGCGGCUCGAGCCCGGGUAAGUGUGAAUAGUCUGCAUGCCGCCGGGCGCCAUGCCUGCAGGUCGACUCUAGAAAACAUG”, for which the figures for the binding signal in the assay with PUM1 PUF domain R5-RQQ and with PUM1 PUF domain R5-DWY were 1.47 log2 enrichment (interaction score) and 2.39 log2 enrichment (interaction score), respectively.

Regarding “GGCUAGAACUAGUGGAUCCCCCGGCGCCCGGCGGCUCGAGCCCGGGUAAGUGUUAAUAGUCUGCAUGCCGCCGGGCGCCAUGCCUGCAGGUCGACUCUAGAAAACAUG”, the binding signal is 5.69 log2 enrichment (interaction score) with PUM1 PUF domain R5-RQQ, 2.64 log2 enrichment (interaction score) with PUM1 PUF domain R5-DRR, 0.34 log2 enrichment (interaction score) with PUM1 PUF domain R5-RGV and 1.41 log2 enrichment (interaction score) in the assay with PUM1 PUF domain R5-KSD.

Turning to “GGCUAGAACUAGUGGAUCCCCCGGCGCCCGGCGGCUCGAGCCCGGGUAAGUGUAGAUAGUCUGCAUGCCGCCGGGCGCCAUGCCUGCAGGUCGACUCUAGAAAACAUG”, the binding signal with PUM1 PUF domain R4-IML is 3.09 log2 enrichment (interaction score).

On to “GGCUAGAACUAGUGGAUCCCCCGGCGCCCGGCGGCUCGAGCCCGGGUAAGUGUAAAUAGUCUGCAUGCCGCCGGGCGCCAUGCCUGCAGGUCGACUCUAGAAAACAUG”, for which the binding signal is 2.23 log2 enrichment (interaction score) in the assay with PUM1 PUF domain R5-TFY; 2.5 log2 enrichment (interaction score) with PUM1 PUF domain R6-IYE; 2.24 log2 enrichment (interaction score) with PUM1 PUF domain R6-LYL; 3.38 log2 enrichment (interaction score) with PUM1 PUF domain R4-SRN; 4.59 log2 enrichment (interaction score) with PUM1 PUF domain R3-DYS; 1.57 log2 enrichment (interaction score) with PUM1 PUF domain R5-RQT. The binding signal was 2.21 log2 enrichment (interaction score) in the assay with PUM1 PUF domain R4-QPG, 6.99 log2 enrichment (interaction score) with PUM1 PUF domain R5-DWY and 6.32 log2 enrichment (interaction score) with PUM1 PUF domain R5-PFG.

Regarding “GGCUAGAACUAGUGGAUCCCCCGGCGCCCGGCGGCUCGAGCCCGGGUAAGUGUAUAUAGUCUGCAUGCCGCCGGGCGCCAUGCCUGCAGGUCGACUCUAGAAAACAUG”, the binding signal with PUM1 PUF domain R4-SRN is 0.7 log2 enrichment (interaction score); with PUM1 PUF domain R4-QPG it was 5.06 log2 enrichment (interaction score).

As to “GGCUAGAACUAGUGGAUCCCCCGGCGCCCGGCGGCUCGAGCCCGGGUAAGUGUAAGUAGUCUGCAUGCCGCCGGGCGCCAUGCCUGCAGGUCGACUCUAGAAAACAUG”, the binding signal with PUM1 PUF domain R3-LRE is 3.1 log2 enrichment (interaction score).

With “GGCUAGAACUAGUGGAUCCCCCGGCGCCCGGCGGCUCGAGCCCGGGUAAGUGUACAUAGUCUGCAUGCCGCCGGGCGCCAUGCCUGCAGGUCGACUCUAGAAAACAUG”, the binding signal with PUM1 PUF domain R4-QPG was 3.33 log2 enrichment (interaction score).

“GGCUAGAACUAGUGGAUCCCCCGGCGCCCGGCGGCUCGAGCCCGGGUAAGUGAAAAUAGUCUGCAUGCCGCCGGGCGCCAUGCCUGCAGGUCGACUCUAGAAAACAUG”: the binding signal with PUM1 PUF domain R6-LYL is 3.54 log2 enrichment (interaction score).
